Compound activity (PubChem)
PfHsp90 yeast 2 – growth inhibition of PfHsp90-expressing yeast, primary screen, antimalarial PfHsp90 inhibitor project, S. cerevisiae, BacTiter-Glo luminescence, single point, set 2; hit rate 0.32% among 310,000; BacTiter-Glo ATP, 48 h; yeast lacking PDR1 and PDR3 efflux regulators; inhibition, % at 9.4 µM;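 active = every replicate shows inhibition above about 80%, whatever the replicate mean, limit read from the data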;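 also: 0% = DMSO neutral controls and 100% = 20 µM radicicol positive controls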
Calb FLC – C. albicans growth inhibition with fluconazole, primary screen, CaCi-2 strain, Alamar Blue fluorescence. C. albicans CaCi-2 (fluconazole-resistant clinical isolate) + fluconazole, 48 h. growth inhibition, % (concentration not given with the values). hit rate 0.57% among 300,000. AID 1979, 2009;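 active = growth inhibition above about 58% in most replicates, limit read from the data, passing the limit was not always enough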;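 also: all wells also contain fluconazole at 8 µg/ml as a sub-toxic cotreatment; 0% = median of DMSO wells and 100% = median of geldanamycin control wells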
tim23-1 inh – growth inhibitors of tim23-1 mutant yeast, primary screen, luminescence, uHTS. AID 463212, 2010. inhibition, % at 20 µM. S. cerevisiae tim23-1 growth, BacTiter-Glo luminescence, 24 h. hit rate 1.3% among 330,000;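 active = growth inhibition of the mutant yeast at or above 50%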;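 also: temperature-sensitive mutant grown at 25 °C; plate controls were DMSO-treated mutant yeast for no effect and medium wells lacking yeast for full effect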
TIM10 inh – growth inhibitors of isogenic TIM10 control yeast, primary screen, counter-screen for tim10-1 yeast inhibitor project, luminescence, uHTS. S. cerevisiae TIM10 strain growth, BacTiter-Glo luminescence, 24 h. inhibition, % at 10 µM. hit rate 1.4% among 330,000. AID 463195, 2010;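 active = inhibition of 40% or more at the single tested concentration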;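 also: wild-type TIM10 isogenic control strain grown at permissive 25 °C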
tim10-1 inh – growth inhibitors of tim10-1 mutant yeast, primary screen, luminescence, uHTS | S. cerevisiae tim10-1 ts strain growth, BacTiter-Glo, 24 h | inhibition, % at 20 µM | hit rate 2.2% among 330,000 | AID 463190, 2010;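 active = inhibition of at least 40%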;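 also: mutant grown at 25 °C; 0% = DMSO wells with yeast and 100% = wells holding no yeast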
SKKanGAS inh – S. pyogenes SKKanGAS growth inhibitors in kanamycin, primary screen, streptokinase expression inhibitor project, SKKanGAS strain, BacTiter-Glo luminescence; 6 h; inhibition, % at 7.5 µM; hit rate 1.3% among 300,000; AID 1662, 2009;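 active = mean replicate score, as percent of positive control median, at least 50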;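 also: strain carries kanamycin resistance gene driven by streptokinase promoter and grows in 40 µg/ml kanamycin; loss of luminescence reflects streptokinase promoter inhibition or plain growth inhibition; 0% = median of DMSO wells and 100% = positive control at its reference dose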
tim23-1 conf – tim23-1 mutant yeast growth inhibitors, confirmation, luminescence, single concentration; shares compounds with tim23-1 inh; S. cerevisiae tim23-1 growth, BacTiter-Glo luminescence, 24 h; inhibition, % at 20 µM; hit rate 83% among 4,400;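 active = inhibition above about 39% in either of two replicate wells at 20 µM, limit read from the data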;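 also: temperature-sensitive tim23-1 mutant grown at 25 °C; 0% = DMSO wells with yeast and 100% = medium wells without yeast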
Active calls of the source: *; ? = inconclusive; . = no result given. Rows were chosen to be rich in hits. Some 4.7% of all compounds tested hit in one or more screens of this group.

SMILES	PfHsp90 yeast 2	Calb FLC	tim23-1 inh	TIM10 inh	tim10-1 inh	SKKanGAS inh	tim23-1 conf
Cc1nc(NCCc2ccccc2)c2oc3ccccc3c2n1	49	?	61*	24	30	3	41*
CCOc1c2ccoc2nc2c(OC)c(OC)ccc12	31	14	61*	34	27	-1	65*
CCOC(=O)c1ccc(NC(=O)NNS(=O)(=O)c2cc(OC)ccc2OC)cc1	0	11	1	-9	13	-13	.
COc1ccc(C2=C(C=O)Cc3ccccc3O2)cc1	-12	-3	51*	25	33	-7	53*
Cc1ccccc1OCC(=O)OCC(=O)NC1CCCCCC1	13	.	16	5	-4	.	.
CCC(=O)NC(c1ccc(C)cc1)c1cc(Cl)c2cccnc2c1O (stereo not drawn)	71	.	54*	-34	27	.	58*
Clc1ccccc1CSc1nnc(-c2ccccn2)n1Cc1ccco1	-29	34	52*	9	31	0	54*
CCC(=O)c1ccc(OCC(=O)OCC(=O)N(CCC#N)c2ccc3c(c2)OCCO3)cc1	.	.	16	-2	16	.	.
CCCCNC(=S)NNC(=O)c1cc(-c2ccncc2)nc2ccccc12	-7	50	27	18	30	0	.
Nc1ccc2cc3[nH]c4cc(N)ccc4c3nc2c1	-2	.	.	.	.	.	.
COc1ccc(-c2nc3ccccc3[nH]2)cc1	54	-17	63*	36	-2	26	57*
NC(=O)CSc1nnc(-c2ccccc2Br)n1-c1cccc(C(F)(F)F)c1	9	-26	15	8	9	1	.
OCC(CO)(CO)N=Cc1cc(Br)ccc1O	-57	21	59*	14	30	4	56*
O=C(O)CCC(=O)c1ccc2ccc3cccc4ccc1c2c34	.	23	38	32	39	2	.
COc1cccc(NC(=O)COC(=O)CC2CC3CCC2C3)c1 (stereo not drawn)	-14	.	56*	31	-3	.	41*
COc1ccc(C)cc1NC(=O)c1ccccc1NS(=O)(=O)c1ccc(Cl)s1	-49	31	44	16	15	36	.
N#Cc1nc(-c2ccco2)oc1N1CCCC1	-32	3	6	-13	15	-10	.
N#C/C(=C\c1ccc(OC(F)F)cc1)C(=O)N1CCCCC1	-8	-5	62*	25	33	-5	44*
O=C(NC(=S)Nc1ccccc1N1CCOCC1)c1ccc(Br)cc1	-19	.	55*	29	33	-22	54*
O=C1/C(=C\c2cccs2)N=C(c2cccs2)N1Nc1ccccc1	-11	6	66*	32	31	-10	41*
COc1ccc(-c2cccc(NC(=O)c3cccs3)c2)nn1	.	43	62*	-10	10	22	56*
O=C(c1ccco1)N1CCN(C(=O)c2ccc(-c3ccc(Cl)cc3)o2)CC1	-3	.	51*	18	2	.	40*
NC(=S)N=Nc1c(O)n(Cc2ccc(F)cc2)c2ccccc12	-6	1	-35	-10	29	-8	.
COc1ccc(NC(=O)CC2C(=O)N(C)C(=S)N2Cc2cccs2)cc1 (stereo not drawn)	-2	9	18	-2	21	3	.
O=C(CCSc1nnc(-c2ccncc2)o1)Nc1cccc(Cl)c1	.	-7	-16	-7	-12	-4	.
SMILES	PfHsp90 yeast 2	Calb FLC	tim23-1 inh	TIM10 inh	tim10-1 inh	SKKanGAS inh	tim23-1 conf
COc1ccc2c(=O)c(-c3ccc(OC)c(OC)c3)coc2c1	15	-8	10	8	28	1	.
COc1ccc(S(N)(=O)=O)cc1C(=O)OCC(=O)N1c2ccccc2NC(=O)C1(C)C	0	.	94*	-3	-14	.	13
O=C(NC1CCCCC1)c1c(O)nc2sccn2c1=O	.	-15	67*	5	15	-1	47*
CCCC(=O)Nc1cc(-c2nn(C)c(=O)c3ccccc23)ccc1N1CCCCC1	-1	4	18	22	25	-2	.
COC(=O)c1ccccc1NC(=S)NC(=O)COc1ccc(C)cc1	-23	-11	3	9	-2	7	.
CCC(=O)NC(c1ccco1)c1cc(Cl)c2ccccc2c1O (stereo not drawn)	-17	.	42	26	26	.	.
CN(C)S(=O)(=O)c1ccc(C(=O)NNC(=O)C2COc3ccccc3O2)cc1 (stereo not drawn)	11	-22	4	11	-5	-12	.
CCOC(=O)c1oc2ccc(CNCCO)c(Cl)c2c1C	17	-4	-8	13	-1	-4	.
COc1ccccc1CNC(=O)COC(=O)COc1ccccc1Cc1ccccc1	9	3	4	1	-4	23	.
COc1ccccc1[C@H]1C(c2cccc(C)c2)=NN(c2ccccc2)[C@@H]1CO	-30	.	51*	0	20	.	45*
Cc1csc(NC(=O)c2cnc3ccccc3n2)n1	16	0	8	21	17	-3	.
CC1CCN(c2ccc(NC(=O)c3ccc([N+](=O)[O-])o3)cc2)CC1	.	-3	56*	25	37	43	-13
CCc1ccc(CN(C)C(=O)c2cc(COc3ccc(OC)cc3Cl)on2)nc1	-28	-5	29	8	18	-7	.
CC(=O)Oc1ccc(/C=C2/CCc3ccccc3C2=O)cc1	-8	-9	60*	31	-11	35	51*
O=C(O)c1cccc(-c2ccc(/C=N/n3cnc4sc5c(c4c3=O)CCCC5)o2)c1	.	22	52*	0	29	8	22
N#C/C(=C\c1ccc(Cl)cc1)C(=O)Nc1cccnc1	27	0	65*	9	20	4	68*
COc1ccc(C(=O)Nc2cc([N+](=O)[O-])ccc2N2CCCC2)cc1	9	1	-4	-1	1	-3	.
CCC(C)Sc1cc(C)c(C#N)c2nc3ccccc3n12 (stereo not drawn)	-7	5	54*	32	17	43	37
